mcGAS MS inh: inhibitors of Mus musculus cyclic GMP-AMP synthase, initial high-throughput assay, cell-free, RapidFire MS. Q8C6L5. recombinant mouse cGAS, cGAMP by RapidFire MS. inhibition, % at 12.5 µM. actives 0.18% (n = 130,000). AID 1259397, 2018;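 active = inhibition of cGAS enzyme activity at or above 60%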;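 note: enzyme stimulated by 45 bp dsDNA with ATP and GTP substrates; cGAMP share of summed cGAMP plus half ATP and half GTP signals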
Target sequence (Q8C6L5 whole entry, looked up): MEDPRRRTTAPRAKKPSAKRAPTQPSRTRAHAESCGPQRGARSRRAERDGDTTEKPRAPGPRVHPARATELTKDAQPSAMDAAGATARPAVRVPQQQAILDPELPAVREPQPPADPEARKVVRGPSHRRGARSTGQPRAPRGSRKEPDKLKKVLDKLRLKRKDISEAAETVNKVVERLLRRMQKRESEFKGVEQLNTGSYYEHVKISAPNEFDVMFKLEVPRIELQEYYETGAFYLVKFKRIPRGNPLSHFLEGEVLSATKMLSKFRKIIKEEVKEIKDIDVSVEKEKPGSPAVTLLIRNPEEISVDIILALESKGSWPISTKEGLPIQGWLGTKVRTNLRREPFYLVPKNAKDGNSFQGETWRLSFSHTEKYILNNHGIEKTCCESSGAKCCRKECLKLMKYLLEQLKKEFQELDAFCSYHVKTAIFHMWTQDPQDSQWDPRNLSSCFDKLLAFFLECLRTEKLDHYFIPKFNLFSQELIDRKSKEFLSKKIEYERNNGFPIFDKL
Each line names hits and unclear results; the compound was inactive in the other large screens; ! = a repeat was not active. Shown is part of a subset that was picked to be rich in hits.

COc1cccc(C=CC(=O)c2ccc(Cl)c(Cl)c2)c1OC	none
COc1c(Cl)cc(C(=O)NCCn2cccc2)cc1Cl	none
O=C(c1cc(Br)ccc1O)N1CCN(C(=O)c2ccccc2Cl)CC1	none
Nc1nc2ncc(CNc3ccc(C(=O)N[C@@H](CCC(=O)O)C(=O)O)cc3)nc2c(=O)[nH]1	mcGAS MS inh 82!
CSc1c(C#N)c(SCC(=O)c2cc3ccccc3oc2=O)[nH]c(=O)c1C#N	mcGAS MS inh 94
O=C(Nc1nnc(C2CC2)s1)c1cccs1	none
O=C1Nc2ccc(Br)cc2C1=c1sc2nc3ccccc3n2c1=O	none
Cc1ccc2oc3c(c(=O)c2c1)C(c1cccnc1)N(c1cc(C)on1)C3=O (centres undefined)	none
O=C(COc1ccc(Cl)c2ccccc12)Nc1ncccc1O	mcGAS MS inh 95
O=c1[nH]c2c(-c3ccccc3)c(O)cn2c2c1sc1ccccc12	mcGAS MS inh 70
Cc1c2cccn2cc[n+]1CC(=O)c1ccccc1	none
CCn1c(C2CCCNC2)nn(Cc2cc(OC)ccn2)c1=O (centres undefined)	mcGAS MS inh 61!
CC(C)c1nc(NC(=O)CS(=O)(=O)C2CCCC2)n(C)n1	none
O=C(/C=C\c1ccc2c(c1)OCO2)Nc1c2c(nn1-c1cccc(Cl)c1)CSC2	none
Cc1ccc(C)c(OCCN(C)C(=O)c2cnc(NC(C)C)nc2)c1C	none
COc1coc(C(=O)Nc2nc(C)cs2)cc1=O	none
CN1CCC(N(Cc2ccccc2)C(=O)Nc2ccc(NC(=O)C3CC3)cc2)CC1	none
CC(C)=NNc1nc(Cl)c(C#N)c(Cl)c1Cl	mcGAS MS inh 75
CCn1c(C2CCCNC2)nn(Cc2cc(=O)n3cc(C)sc3n2)c1=O (centres undefined)	none
CCOc1ccc(C(=O)NCC(=O)N2CCN(c3nnc(C)c(C)c3C#N)CC2)cc1	none
Cc1ccc(C2c3cc4c(cc3OC(=N)C2C#N)OCO4)cc1 (centres undefined)	none
Cc1cccc(OCCN(C)C(=O)c2ccc(=O)[nH]c2)c1	none
Nc1nnc(SCC(=O)c2ccc([N+](=O)[O-])cc2)s1	none
Cc1cc(=O)n(C(C)C(=O)N2CCOCC2)c2c1c(C)nn2-c1ccccc1 (centres undefined)	none
COCC(=O)Nc1ccc(F)cc1OCC1CC1	none
Cc1ccc(CN2CCOCC2)cc1NC(=O)Cc1ccc(F)cc1	none
O=C1N=c2ccccc2=C1c1sc(=S)n(-c2ccc(O)cc2)c1O	none
C=CCn1cc(CN2CCn3nc(-c4nc5ccccc5n4C)cc3C2)c(C)n1	mcGAS MS inh 79
COc1c(Cl)ccc(Cl)c1C(=O)O	mcGAS MS inh 98
CC(C(=O)Nc1ccccc1)N(C)Cc1ccc(Cl)cc1 (centres undefined)	none
Cc1ccc[n+](CC(=O)c2ccc(-c3ccccc3)cc2)c1C	none
CN(Cc1nc2ccc(Cl)cc2[nH]1)Cc1nc(-c2ccccn2)no1	none
O=C(Nc1ccccc1C(=O)NCc1ccco1)c1cccs1	none
O=C(C[n+]1ccc(NC(=O)c2ccccc2)c2ccccc21)c1ccccc1	mcGAS MS inh 64
NC(=O)c1c(NC(=O)CSCC(=O)O)sc2c1CCCC2	none
O=C1N=c2ccccc2=C1c1sc(N2CCCCC2)nc1O	mcGAS MS inh 88
CN(CCOc1ccccc1)C(=O)c1cc2ccccc2oc1=O	none
COc1cc(CN(C)Cc2oc(CO)cc(=O)c2O)ccc1OC(F)F	none
CN1CCN(C2=NC(C(=O)Nc3ccccc3)CC(=O)N2)CC1 (centres undefined)	mcGAS MS inh 70
Cc1nn(C2CCS(=O)(=O)C2)c2[nH]c(CCl)cc(=O)c12 (centres undefined)	none
COc1ccc(-n2nnc3c(=O)n(Cc4ccc(Cl)cc4Cl)cnc32)cc1	none
CN1C(=O)/C(=C2\SC(=S)N(c3ccc(O)cc3)C2=O)c2ccccc21	none
O=C(N[C@H]1COC[C@@H]1N1CCCC1)c1cc(COc2cccc(F)c2)[nH]n1	none
Cc1n[nH]c(C)c1Sc1ccccc1NC(=O)c1nccn1C	none
Cc1ccc2c(c1)c(CNC(=O)c1ccccc1C1CCNC1)nn2C (centres undefined)	none
NC(=O)c1c(NC(=O)CN2CCOCC2)sc2c1CCC2	none
O=C(NC1(c2ccc(F)cc2)CCCC1)c1cccs1	none
O=C(c1cncn1-c1ccccc1)N1CCN(S(=O)(=O)c2c(Cl)cccc2Cl)CC1	none
COCCN1CCN(C(=O)CCc2nnc(CCc3ccc(OC)cc3)o2)CC1	none
Cc1cc(COc2cccnc2[N+](=O)[O-])no1	none
O=C(CN1CSCC1=O)Nc1cc(Cl)ccc1Sc1ccc(F)cc1	none
Cc1cc(=O)[nH]c(-n2nc(C3CC3)cc2NC(=O)c2cccs2)n1	none
CCN(CC)C(=O)CC1(C)N=C(c2cccc(C(F)(F)F)c2)N(C)O1 (centres undefined)	none
Cc1cccc(CN2CCN(C(=O)c3n[nH]c(=O)c4ccccc34)CC2)c1	none
CCn1c(N)c(C(=O)Nc2sc3c(c2C(=O)NC)CCCC3)sc1=S	none
Cc1ccc(C2([N+](=O)[O-])C(=O)c3ccccc3C2=O)cc1	mcGAS MS inh 90
CC(C)(C)n1cccc(/C=N\NC(N)=S)c1=S	mcGAS MS inh 72
CN(Cc1cnc2nc(N)nc(N)c2n1)c1ccc(C(=O)N[C@@H](CCC(=O)O)C(=O)O)cc1	none
COc1ccnc(Cn2nc(C3CCNCC3)n(-c3ccccc3)c2=O)c1	none
CCOc1ccc2nc3cc(N)ccc3c(N)c2c1	mcGAS MS inh 92!
CC(=O)NC(C)c1nc2ccccc2n1CC(C)C (centres undefined)	none
CN1CCN(CC(=O)NC2CCCc3ccccc32)C(C)(C)C1=O (centres undefined)	none
Cc1cc(NC(=O)C(C)OC(=O)c2cccc(C)c2C)no1 (centres undefined)	none
COc1coc(C(=O)Nc2nc3ccccc3s2)cc1=O	none
Cn1c(=O)n(C)c2cc(CNc3nn[nH]n3)ccc21	none
Cc1ccc(S(=O)(=O)NNC(=O)CC23CC4CC(CC(C4)C2)C3)cc1	none
S=c1nc(-c2ccccc2)c(-c2ccccc2)n[nH]1	none
O=c1[nH]c2c(-c3nc4ccccc4s3)c(O)cn2c2sc3c(c12)CCCC3	none
Cc1ccc(C2(O)CCN(c3nc(-c4ccccc4)nc4c3CCC4)CC2)nc1	none
Cc1nc(CC(=O)N(CC(F)(F)F)c2cccc(Cl)c2)cs1	none
Cc1cccnc1NC(=O)NC1(c2ccc(F)cc2)CCC1	mcGAS MS inh 78
COC(=O)c1ccc(CN2C(=O)C(Cc3ccccc3)ON=C2C)o1 (centres undefined)	none
COc1ccc(S(=O)(=O)N2CCN(c3nc4ccccc4nc3-c3ccccc3)CC2)cc1OC	none
Cc1ccc(CCNC(=O)C2CCC(=O)N(Cc3ccc(Cl)cc3)C2)o1 (centres undefined)	none
COc1c(Cl)cc(Cl)cc1C=NNC(=O)c1ccncc1	none
O=C(O)[C@H]1C[C@@H](C(=O)NC2CC2)CN(C(=O)Cc2ccccc2F)C1	none
C(=C1CCC=C1N1CCOCC1)c1nc2ccccc2[nH]1	mcGAS MS inh 77
Nc1nc2[nH]cc(CCc3ccc(C(=O)N[C@H](CCC(=O)O)C(=O)O)cc3)c2c(=O)[nH]1	none
C=CCNC(=O)Nc1cc(C(=O)N2CCSCC2)ccc1C	none
CCC(C)CS(=O)(=O)NC(=O)Cc1c[nH]c2ccc(F)cc12 (centres undefined)	none
CCOc1ccc2nc(NC(=O)CC)sc2c1	none
COc1cccc(N=C2NN=C(c3ccc4c(c3)CC(=O)N4)CS2)c1	none
NC(=S)N=Nc1ccc(NN=C(N)N)cc1	mcGAS MS inh 79
COc1ccc(CCNC(=O)c2cc3ccccc3oc2=O)cc1OC	none
Cc1c(C(=O)NCc2ccc(C)n2C)oc2c1C(=O)CC(C)(C)C2	none
COC(=O)C(NC(=O)C12CC3CC(CC(C3)C1)C2)C(C)C (centres undefined)	none
